Unmarked numbers belong to inactive results. Calls come from the whole dose curve; as a rule, active = well fitted activation curve with a large enough effect; inconclusive = small, poorly fitted or top-dose-only effect; inactive = flat fitted curve, though single readings scatter.
Assay: Cellular Toxicity (caspase-3) Mesangial (AID 660);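 note: combined caspase 3 and 7 activity read by Caspase-Glo luminescence; cells exposed to compound for 16 h before the caspase read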
Conditions: mesangial cells, normalized: DMSO 0%, 100 µM tamoxifen 100%; at 91.7 µM (top of the series)
Method in brief: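 AC50 values come from Hill-equation fits of caspase 3/7 activation, measured as Caspase-Glo luminescence in human glomerular mesangial cells exposed to compound for 16 h at 37 °C; 100% set by 100 uM tamoxifen.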
Nc1nc(CC(=O)O)cs1 showed a caspase-3 activation of 0.647%. For CC(=O)CC(C)C, the caspase-3 activation was 0.196%. For CCCCC(CC)CO (centres undefined), the caspase-3 activation was -0.254%. Compound CCCCC(=O)N(C)C has a caspase-3 activation of 0.37%. In the case of O=CNc1ccccc1, the caspase-3 activation is reported as -0.303%. Clc1ccc(Cl)c(Cl)c1Cl showed a caspase-3 activation of -0.853%. C=CCCCCCCC=C showed a caspase-3 activation of 4.38%. CCCCCCC=O gave a caspase-3 activation of -0.687%. CCCCC(CC)COCC1CO1 (centres undefined) showed a caspase-3 activation of -0.684%. Cc1cc(C)cc(N)c1 showed a caspase-3 activation of -0.679%. C=CCOC(=O)COCCC(C)C showed a caspase-3 activation of -0.0239%. Work on O=C(O)CNC(=O)c1ccc(CO)o1 yielded a caspase-3 activation of -0.765%. Compound C=C(C)C(N)=O has a caspase-3 activation of -0.474%. In the case of CCN(Cc1ccccc1)c1ccccc1, the caspase-3 activation is reported as -0.109%. Work on O=C(O)c1cccc(Cl)c1Cl yielded a caspase-3 activation of 0.259%. In the case of CC(=O)c1cccc([N+](=O)[O-])c1, the caspase-3 activation is reported as 1.01%. In the case of O=C(O)CNC(=O)c1ccc([N+](=O)[O-])cc1, the caspase-3 activation is reported as -0.679%. For Nc1c(Cl)cc(Cl)cc1Cl, the caspase-3 activation was 0.75%. In the case of C=CCCCC, the caspase-3 activation is reported as -0.265%. With NC(=O)c1cccc([N+](=O)[O-])c1 the caspase-3 activation was 0.906%. C=C(C)OC(C)=O gave a caspase-3 activation of -0.109%. Compound CC(C)Cc1nccs1 has a caspase-3 activation of 1.49%. Compound CC(C)c1ccccc1 has a caspase-3 activation of -1.25%. CCOCCOCC showed a caspase-3 activation of 0.404%. CCC1CO1 (centres undefined) showed a caspase-3 activation of 0.872%. With NC(=O)CCCCC(N)=O the caspase-3 activation was -0.354%. Work on CCOC(C)(C)C yielded a caspase-3 activation of -0.979%. Work on CC(N)CN (centres undefined) yielded a caspase-3 activation of 2.7%. In the case of Cc1ccc(C(C)(C)C)cc1, the caspase-3 activation is reported as -0.798%. Compound Cc1ccc(C#N)cc1 has a caspase-3 activation of -0.175%. For Cc1ccc(C)cc1, the caspase-3 activation was -0.809%. For CN(C)CCCCl, the caspase-3 activation was -0.558%. Compound CC(=O)c1nccs1 has a caspase-3 activation of 0.103%. In the case of CCc1ccccc1, the caspase-3 activation is reported as -1.29%. Work on CCCCC(C=O)CC (centres undefined) yielded a caspase-3 activation of 0.71%. With CC(C)=C1CCC(C)CC1=O (centres undefined) the caspase-3 activation was 0.404%. CCCCCCCCC gave a caspase-3 activation of -0.687%. Compound C=CCCCCCC has a caspase-3 activation of 0.339%. With Cc1ccc(C)c([N+](=O)[O-])c1 the caspase-3 activation was 0.386%.
